The target in assay [1] is Cellular tumor antigen p53 (Homo sapiens) (UniProt P04637). Nature of the assay: Primary qHTS for small molecule compounds that upregulate eGFP-tagged delta133p53alpha (in N-terminal) cells. (AID 2060322). Further: nearly all actives have a fitted effect of over 75% in size. Further: potency means the concentration at half of the fitted maximal effect.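 On activation: cells pre-induced with doxycycline then dosed without doxycycline; 0% = DMSO vehicle and 100% = reference activator.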 The conditions noted are these: NCI-H358 eGFP-delta133p53alpha fluorescence, 24 h; activation: stronger effect = higher value. The essentials: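 NCI-H358 cells pre-induced 24 h with 10 ng/ml doxycycline for eGFP-delta133p53alpha, plated dox-free and exposed 24 h at 37C to titrated compounds. Fixed, Hoechst-stained; gated GFP peak intensity by laser scanning cytometry, normalized to DMSO (0%) and 57.5 uM 5-azacytidine (100%).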

For assay [2], the target named is Aldehyde dehydrogenase, mitochondrial (Homo sapiens) (UniProt P05091). Nature of the assay: qHTS for Inhibitors of the Aldehyde Dehydrogenase Family (ALDH2) Primary screen (AID 2061308).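 Further: plate controls were vehicle for no effect and reference inhibitor for full effect; nearly all actives have a fitted effect of over 55% in size.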 As to conditions: ALDH2 enzyme inhibition qHTS, 1536-well; series mostly up to 56 µM.
Assay [3] concerns the target Retinaldehyde dehydrogenase 3 (Homo sapiens) (UniProt P47895). Nature of the assay: qHTS for Inhibitors of the Aldehyde Dehydrogenase Family (ALDH1A3) Validation screen (AID 2061312). Further: on the % scale 0 is the no-effect control and ±100 the full control effect; nearly all actives have a fitted effect of over 45% in size. The conditions noted are these: ALDH1A3 enzyme inhibition qHTS validation, fluorescence; series mostly up to 84.7 µM.
The target is the same in assay [4]. Nature of the assay: qHTS for Inhibitors of the Aldehyde Dehydrogenase Family (ALDH1A3) Primary screen (AID 2061315).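 Further: plate controls were DMSO vehicle for no effect and reference inhibitor for full effect.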 As to conditions: ALDH inhibition qHTS; series mostly up to 56 µM.

The structures appear in SMILES notation. Records with an inconclusive call do not appear. Unmarked numbers belong to inactive results. Activity calls are given as the source filed them. The call rests on the fitted dose curve; in most records, active means well fitted curve in the direction sought with a large enough effect; inconclusive means small, poorly fitted or top-dose-only effect, or another doubt; inactive means no such curve, though single readings can be large; an effect the other way counts as inactive or inconclusive.

Chain of Cellular tumor antigen p53 (Homo sapiens) (P04637 whole entry, looked up): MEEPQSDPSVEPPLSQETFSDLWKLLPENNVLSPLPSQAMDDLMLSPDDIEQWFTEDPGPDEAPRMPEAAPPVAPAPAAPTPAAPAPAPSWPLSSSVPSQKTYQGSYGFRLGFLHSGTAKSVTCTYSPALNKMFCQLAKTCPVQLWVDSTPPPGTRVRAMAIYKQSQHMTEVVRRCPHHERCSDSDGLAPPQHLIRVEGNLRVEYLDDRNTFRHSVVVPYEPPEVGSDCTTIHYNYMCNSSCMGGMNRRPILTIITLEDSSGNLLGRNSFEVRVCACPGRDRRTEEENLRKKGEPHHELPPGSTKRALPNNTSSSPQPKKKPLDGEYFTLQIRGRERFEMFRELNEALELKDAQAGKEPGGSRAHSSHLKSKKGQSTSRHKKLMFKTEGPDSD

Take `NC(=O)c1cccc2cn(-c3ccc(C4CCCNC4)cc3)nc12` (configuration not stated): the activation in assay [1] was 26.7%. Further, the Potency entry in assay [2], in assay [3] and in assay [4] was “inactive” throughout.
For `O=C(CSc1nc2c(c(=O)n1-c1ccccc1)SCC2)Nc1ccc(-c2ccccc2)cn1`, in assay [1], the activation is 11.5%. The Potency entry in assay [2], in assay [3] and in assay [4] was “inactive” in each case.
With `CNc1nc(NCc2ccc(NS(C)(=O)=O)cc2Cl)cc(-c2ccccn2)n1`, the activation in assay [1] is 7.64%. The Potency entry in assay [2], in assay [3] and in assay [4] was “inactive” throughout.
As for `CC(C)NCC(C(=O)N1CCN(c2ncnc3c2C(C)CC3O)CC1)c1ccc(Cl)cc1` (configuration not stated), the activation in assay [1] was 0.955%. The Potency entry in assay [2], in assay [3] and in assay [4] was “inactive” throughout.
In the case of `O=C(O)CC1CCC(c2ccc(NC(=O)c3nnc(Nc4ccc(F)c(F)c4)o3)cc2)CC1` (configuration not stated), in assay [1], the activation was -0.955%. In addition, the Potency entry in assay [2], in assay [3] and in assay [4] was “inactive” in each case.
On to `Cn1c(=O)c2c(ncn2Cc2ccc(C(C)(C)C)cc2)n(C)c1=O`, for which the activation in assay [1] was -5.25%. The Potency entry in assay [2], in assay [3] and in assay [4] was “inactive” each time.
Regarding `O=C(NCc1ccccn1)Nc1nnc(-c2ccco2)o1`, the activation in assay [1] was 11.9%. Also, the Potency result in assay [2], in assay [3] and in assay [4] was “inactive” in each case.
For the molecule `CC(C)(C)C1CCN(C(=O)n2ncc(C(O)(c3ccccc3)c3ccccc3)n2)CC1`, the activation in assay [1] was 6.21%. Also, the Potency entry in assay [2], in assay [3] and in assay [4] was “inactive” each time.
As to `CC1(C(=O)Nc2ccc(F)nc2)CCCN1c1nc(Nc2cc(C3CC3)[nH]n2)c2cccn2n1` (configuration not stated), the Potency in assay [1] is 30.1 µM (active). Besides, the Potency result in assay [2], in assay [3] and in assay [4] was “inactive” in each case.
Turning to `Cc1ccc2[nH]c(=O)c(C3=NN(C(=O)CCC(=O)O)C(c4ccc(Br)cc4)C3)c(-c3ccccc3)c2c1` (configuration not stated), the activation in assay [1] was -22.4%. The Potency entry in assay [2], in assay [3] and in assay [4] was “inactive” throughout.
As to `CC1(C)Oc2ncnc(N)c2N=C1c1ccc(C23CCC(CC(=O)O)(CC2)CC3)cc1`, the activation in assay [1] was -11.9%. Further, the Potency entry in assay [2], in assay [3] and in assay [4] was “inactive” throughout.
For the molecule `O=C(NCCCn1ccnc1)c1cc(-c2ccco2)on1`, the activation in assay [1] was -9.07%. In addition, the Potency entry in assay [2], in assay [3] and in assay [4] was “inactive” throughout.
Regarding `O=C(c1c2ccccc2cc2ccccc12)N1CCC(N2CCC[C@@H](C(=O)N3CCOCC3)C2)CC1`, the activation in assay [1] is -1.91%. For the same molecule, the Potency result in assay [2], in assay [3] and in assay [4] was “inactive” throughout.
Take `OC1(CN2CCC(COc3noc4cccc(O[C@@H]5CCOC5)c34)CC2)CCOCC1`: the activation in assay [1] was 3.82%. For the same molecule, the Potency result in assay [2], in assay [3] and in assay [4] was “inactive” each time.
Regarding `O=C(Nc1ccc(S(=O)(=O)Nc2nccs2)cc1)C(c1ccccc1)c1ccccc1`, in assay [1], the activation was -2.86%. Moreover, the Potency result in assay [2], in assay [3] and in assay [4] was “inactive” each time.
Take `O=C(O)[C@H](Cc1ccccc1)Oc1ccc(-c2ccccc2)cc1`: the activation in assay [1] was -3.34%. In addition, the Potency entry in assay [2], in assay [3] and in assay [4] was “inactive” each time.
Regarding `COc1cccc(CN(C(=O)CC(C)(C)C)C2CC(C(=O)N3CCNCC3)N(Cc3ccc4c(c3)OCO4)C2)c1` (configuration not stated), the activation in assay [1] is -10%. The Potency entry in assay [2], in assay [3] and in assay [4] was “inactive” throughout.
Consider `CCN(CC)Cc1ccc(C(=O)N(CCc2ccccc2OC)[C@@H]2CCNC2)cc1`, for which the activation in assay [1] was 3.34%. In addition, the Potency result in assay [2], in assay [3] and in assay [4] was “inactive” throughout.
On to `O=C(NCCN1CCOCC1)c1cc2c(Oc3ccc(NC(=O)C4(C(=O)Nc5ccc(F)cc5)CC4)cc3)ccnc2[nH]1`, for which the activation in assay [1] is 10%. For the same molecule, the Potency result in assay [2], in assay [3] and in assay [4] was “inactive” in each case.
As for `Cn1ncnc1COc1nn2c(-c3cc(F)ccc3F)nnc2cc1C(C)(C)C`, in assay [1], the activation was -11.9%. Moreover, the Potency entry in assay [2], in assay [3] and in assay [4] was “inactive” in each case.
For `N[C@@H]1c2cccnc2[C@H](OC(=O)N2CCC(n3c(=O)[nH]c4ncccc43)CC2)CC[C@H]1c1cccc(F)c1F`, the activation in assay [1] was -10.5%. Also, the Potency result in assay [2], in assay [3] and in assay [4] was “inactive” in each case.
Turning to `Cn1cc(S(=O)(=O)c2ccc(Cl)cc2)c2cccc(N3CCNCC3)c21`, the activation in assay [1] is 3.34%. The Potency result in assay [2], in assay [3] and in assay [4] was “inactive” each time.
For the molecule `CN(C)CCC[C@]1(c2ccc(F)cc2)OCc2cc(C#N)ccc21`, the activation in assay [1] was 0.477%. In addition, the Potency result in assay [2], in assay [3] and in assay [4] was “inactive” each time.
As to `Cc1oc2ccccc2c1CNC(=O)NCc1cccs1`, the activation in assay [1] was -8.59%. Besides, the Potency result in assay [2], in assay [3] and in assay [4] was “inactive” throughout.
Regarding `CC(=O)Nc1cccc(Nc2ncnc(N3CCC(OCc4ccc(OC(F)(F)F)cc4)CC3)n2)c1C`, in assay [1], the activation was -6.21%. In addition, the Potency entry in assay [2], in assay [3] and in assay [4] was “inactive” each time.
Turning to `CN(CC(=O)N(Cc1ccc(C2CCCCC2)cc1)c1ccc(C(=O)O)cc1)S(=O)(=O)c1c(F)c(F)c(F)c(F)c1F`, in assay [1], the Potency is 6.75 µM (active). Besides, the Potency result in assay [2], in assay [3] and in assay [4] was “inactive” each time.
Take `CN(C)c1ccnc2sc3c(=O)n(N4CCCCCC4)cnc3c12`: the activation in assay [1] was -18.1%. In addition, the Potency entry in assay [2], in assay [3] and in assay [4] was “inactive” each time.
On to `N=C(N)c1ccc2nc(-c3cc(CC(=O)NC(CC(=O)O)C(=O)O)cc(-c4cc(S(N)(=O)=O)ccc4O)c3O)[nH]c2c1` (configuration not stated), for which, in assay [1], the activation is -8.59%. Further, the Potency entry in assay [2], in assay [3] and in assay [4] was “inactive” throughout.

The record behind these values is PubChem BioAssay (NCATS).
